# Sfp PPTase inh: Sfp phosphopantetheinyl transferase inhibition. Q9F4F7. Biochemical Sfp PPTase activity, qHTS. Potency, µM, for inactives: largest response in the series, negative = inhibition, hits mostly inhibitors. hit rate 3.5% among 310,000. AID 1490;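 further: the enzyme is Sfp with the accession as filed and its product quenches rhodamine fluorescence; 0% = enzyme reaction without inhibitor and -100% = no enzyme wells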
#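 Sfp 15 nM + cpd, 15 min RT; start w/ rhodamine-CoA 5 uM, BHQ-2-YbbR 12.5 uM (final); 50 mM Hepes pH 7.6, 10 mM MgCl2, 0.01% NP-40, 0.01% BSA; read 525/598 nm at 0 and 30 min.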
# G9a inh: G9a (human) methyltransferase inhibition. G9a H3K9 monomethylation, AlphaScreen, 2 h. AID 504332. hit rate 8.8% among 350,000. Q96KQ7. Potency, µM (top dose mostly 102 µM), without a hit: at the highest dose activity, negative = inhibition, actives largely listed as inhibitors; further: on the % scale 0 is the no-effect control and ±100 the full control effect; nearly all actives have a fitted effect of over 75% in size
# Target sequence (Q96KQ7 913-1193 limits assumed): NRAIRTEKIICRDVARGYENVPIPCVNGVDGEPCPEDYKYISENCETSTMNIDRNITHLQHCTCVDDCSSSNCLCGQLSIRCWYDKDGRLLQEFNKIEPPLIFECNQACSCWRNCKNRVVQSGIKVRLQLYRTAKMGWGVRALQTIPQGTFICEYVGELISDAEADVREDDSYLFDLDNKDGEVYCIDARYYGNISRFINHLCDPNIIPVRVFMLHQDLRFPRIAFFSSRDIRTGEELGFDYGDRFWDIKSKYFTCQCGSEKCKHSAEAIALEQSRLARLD
#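 G9a (20 nM) preincubated 15 min RT with compounds, then 500 nM biotinylated H3K9 peptide and 20 uM SAM added; 2 h RT reaction. Monomethyl-H3K9 product detected by AlphaScreen with anti-H3K9me1 antibody, streptavidin donor and anti-rabbit IgG acceptor beads.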
# JMJD2A Tudor inh: inhibitors of human JMJD2A Tudor domain. Potency, µM (series often up to 114 µM), for the others: at the top dose activity change, negative = inhibition, actives largely listed as inhibitors. O75164. AID 504339. hit rate 4.4% among 390,000. AlphaScreen JMJD2A-Tudor / H3K4me3 peptide binding; further: on the % scale 0 is the no-effect control and ±100 the full control effect; nearly all actives have a fitted effect of over 50% in size
# 12-LOX inh: blocks human arachidonate 12S-lipoxygenase | P18054 | purified 12hLO, xylenol orange hydroperoxide absorbance | Potency, µM (titrated, usually from 108 µM), for inactives: at the highest dose activity change, negative = inhibition, actives largely listed as inhibitors | hit rate 1.1% among 580,000 | AID 1671190; further: on the % scale 0 is the no-effect control and ±100 the full control effect
#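 Hydroperoxide product was detected by ferrous iron/xylenol orange as the 573 to 405 nm absorbance ratio. Arachidonic acid at 40 uM (final) was turned over for 30 min at room temperature by 150 nM human 12hLO, pH 7.0 Hepes buffer, after 15 min compound preincubation.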
# BAZ2B inh: inhibitors of human BAZ2B bromodomain | Q9UIF8 | AlphaScreen BAZ2B-H3K14Ac peptide displacement | Potency, µM (titrated, usually from 114 µM), for the others: at the highest dose activity change, negative = inhibition, actives largely listed as inhibitors | hit rate 4.4% among 360,000 | AID 504333; further: on the % scale 0 is the no-effect control and ±100 the full control effect; nearly all actives have a fitted effect of over 60% in size
#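 Protein-peptide AlphaScreen: BAZ2B 50 nM, b-H3K14Ac 50 nM, 1x PBS pH 7.4 + 0.01% Tween-20. Preincubation 30 min RT; cpd 30 min RT (top 110 uM); beads 20 min RT, light-protected.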
# HP1b binding inh: blocks HP1-beta chromodomain binding to methylated histone tails | hit rate 0.56% among 390,000 | P83916 | AlphaScreen HP1-beta / biotin-H3K9me3 peptide binding | Potency, µM (top dose mostly 114 µM), inactives show at the highest dose activity change, negative = inhibition, usual class: inhibitors | AID 540317; further: nearly all actives have a fitted effect of over 70% in size
# Target sequence (P83916 whole entry, looked up): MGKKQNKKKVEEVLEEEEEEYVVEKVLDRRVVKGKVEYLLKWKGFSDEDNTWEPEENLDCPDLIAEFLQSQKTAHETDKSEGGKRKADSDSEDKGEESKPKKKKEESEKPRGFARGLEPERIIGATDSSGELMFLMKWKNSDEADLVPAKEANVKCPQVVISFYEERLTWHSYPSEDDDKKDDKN
#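 Compound inhibition of the preformed complex between 50 nM HP1-beta and 50 nM biotinylated H3K9me3 peptide was read by AlphaScreen. Buffer was PBS pH 7.4 with 0.01% Tween-20. Incubations ran 30 min at room temperature, with 10 ug/mL donor/acceptor beads.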
# * hit, by the source's call; ? = inconclusive; . = no result shown; [ ] = dose if it differs, or a comment. Rows were chosen to be rich in hits. Some 8.7% of all compounds tested hit in one or more screens of this group. The call rests on the fitted dose curve; in most records, active means well fitted curve in the direction sought with a large enough effect; inconclusive means small, poorly fitted or top-dose-only effect, or another doubt; inactive means no such curve, though single readings can be large; an effect the other way counts as inactive or inconclusive. Potency means the concentration at half of the fitted maximal effect.
SMILES,Sfp PPTase inh,G9a inh,JMJD2A Tudor inh,12-LOX inh,BAZ2B inh,HP1b binding inh
O=C(NCc1nnc2n1C(C(=O)N1CCN(c3ncccn3)CC1)CC2)Nc1cccnc1 (stereo not drawn),.,.,.,-1%[6.33 µM],.,.
Cc1ccc2oc3c(c(=O)c2c1)C(c1cccc(Cl)c1)N(CCCN1CCOCC1)C3=O (stereo not drawn),8%,50µM*,-20%,12%[57.4 µM],0%,19%
NC(N)=N/N=C/c1cccc(Cl)c1Cl,2%,18µM*,-17%,-8%,-23%,10%
c1ccc(COc2cccc(CN3CCc4ccccc4C3)c2)cc1,-3%,.,56µM*,?,7%,21%
CC(C)(C)OC(=O)N1Cc2ccccc2C[C@H]1C(=O)Nc1ccc2c(c1)OCCO2,.,.,.,-62%,.,.
Cc1c(C(=O)c2ccc(F)cc2F)c2ccccn2c1CCC#N,?,8.9µM*,-14%,?,18µM*,22%[57 µM]
Cc1ccc2nc3ccc(N4CCCCCCC4)nn3c(=O)c2c1,5%,10%,3%,-8%,0%,49%
COc1cc(/C=C/c2nc3ccccc3s2)cc(OC)c1,.,.,.,12%,.,.
COC(=O)C(Br)(C(=O)OC)C(OC)(C(=O)OC)C(=O)OC,.,.,.,0.71µM*,.,.
Cc1ccccc1S(=O)(=O)N1[C@@H](c2ccc(Br)cc2)C(C(=O)O)=CC[C@H]1c1ccc(Cl)cc1,.,.,-23%,?,.,48%
CC(/C=N/n1c(-c2cccnc2)n[nH]c1=S)=C\c1ccco1,-27%,1.3µM*,4µM*,?,-35%,-33%
COc1cccc(C2C=C(c3cccs3)Nc3ncnn32)c1OC (stereo not drawn),50µM*,.,-28%,.,?,25%
Clc1cccc(-c2sc(Nc3ccccc3)n[n+]2-c2ccccc2)c1Cl,50µM*,.,?,?,?,8%
CC1CC(C)(C)CC2(C1)NC(=O)N(CC(=O)Nc1ccc(N3CCCCC3)cc1)C2=O (stereo not drawn),2%,45µM*,?,14%,?,?
CCN(CC)C1=CC(=[N+]2CCCC2)CC(C)(C)C1,3%,40µM*,1%,?,-1%,2%
O=[N+]([O-])c1ccccc1C=CC=NN=Cc1ccccc1O,.,.,-23%,13%,.,-13%
O=C(c1cc(=O)c2ccccc2o1)N1CCN(Cc2ccccc2)CC1,.,.,.,-3%,.,.
O=C(N/N=C/c1cc(O)ccc1Br)c1cccnc1,24%,.,45µM*,3%,7.1µM*,42%
Cn1nc(CC(=O)NCC2CCCCC2)c2ccccc2c1=O,.,.,.,-29%,.,.
O=[N+]([O-])c1ccccc1/C=C/C=N/n1c(-c2ccccc2F)n[nH]c1=S,28µM*,1.8µM*,45µM*,-28%,?,?
O=C(CN1C2=NCCCN2c2ccccc21)c1ccc(Br)s1,-20%,50µM*,-18%,0%,-34%,9%
Nc1ccccc1-c1ccccc1N,-5%,14%[0.501 µM],-10%,-1%,-13%,17%
CCn1ccc(C(=O)N2C[C@@H](Oc3cccnc3)C[C@@H]2C(=O)NCCOC)n1,.,.,.,17%,.,.
COc1ccc(-c2c(C)c3cc(OS(=O)(=O)c4ccccc4)ccc3oc2=O)cc1OC,.,.,.,-19%,.,.
CCN1CCCC2(CCN(C(=O)Cn3ccccc3=O)C2)C1=O (stereo not drawn),.,.,.,-29%,.,.
SMILES,Sfp PPTase inh,G9a inh,JMJD2A Tudor inh,12-LOX inh,BAZ2B inh,HP1b binding inh
O=C(Nc1ccccc1-c1ccccc1)c1ccccc1Cl,.,.,.,31%,.,.
Cc1ncc(-c2ccc(S(=O)(=O)N3CCN(c4cc(Cl)ccc4C)CC3)cc2)o1,.,.,.,43%,.,.
COC(=O)c1cccc(NC(=S)NCc2ccco2)c1,-12%,.,?,-23%,?,-32%
Cc1cc2c(cc1S(=O)(=O)N1CCN(c3cccc(C)c3C)CC1)OCC(=O)N2,-6%,.,-8%,10%,15%,23%
CC(=O)NS(=O)(=O)c1ccc(Nc2ccc([N+](=O)[O-])c3nonc23)cc1,6%,-14%[59 µM],-2%,-9%,50µM*,-5%
CN(C)c1ncc(C2=C(Cl)C(=O)C(N3CCCC3)=C(Cl)C2=O)s1,.,.,11µM*,?,.,-84%
COc1cc2c(cc1OC)-c1cc(NC3CCCC3)nc(=O)n1CC2,-20%,-18%,-32%,-3%,21%,26%
CCN(CCCNC(=O)CCc1nc(-c2ccc(C)cc2)no1)c1cccc(C)c1,13%,45µM*,-26%[11.4 µM],-2%,?,?
c1ccc(-c2cncn2-c2ccccc2)cc1,.,2%[2.33 µM],?,22%,50µM*,-5%
CC(=O)N1CCN(CCS(=O)(=O)c2cc(Cl)ccc2Cl)CC1,.,.,-3%,?,.,13%
O=C(Nc1ccc(Cl)cc1)Nc1cccc(C(=O)O)c1,-7%,45%[0.501 µM],-5%,-1%,-10%,-1%
CC(=O)NCC(=O)N1CCCn2cc(-c3ccccc3)nc21,.,.,.,1%,.,.
O=C(OCc1nc2scc(-c3ccccc3)c2c(=O)[nH]1)c1cccc([N+](=O)[O-])c1,?,40µM*,?,-4%,-2%,?
Cc1ccccc1N(C(=O)CS(=O)CC(=O)Nc1ccc(F)cc1)C(C)C(=O)NC(C)(C)C (stereo not drawn),15%,13%,-11%,0%,3%,?
CCC(C)COC(=O)C(C#N)c1nc2ccccc2nc1N1CCCCC1 (stereo not drawn),-7%,15%,3%,0%,-7%,47%
COc1ccc(-c2nc(C#N)c(NCC(C)C)o2)cc1,.,.,.,-4%,.,.

# Screening results: PubChem BioAssay, National Center for Advancing Translational Sciences (NCATS)
